Experimental data published in PubChem BioAssay (NCATS).
“And” between values parts separate entries of the source, which are not always exact repeats. Equal values may be shown once. Inconclusive results are not listed. The source made the active and inactive calls. Unless noted, how the calls were made is not given here.

Experiments:
[1] = qHTS Assay for Identifying Gametocytocidal Compounds (AID 743244; active means well fitted curve in the direction sought with a large enough effect; an effect the other way counts as inactive or inconclusive;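 further: on the % scale 0 is the no-effect control and ±100 the full control effect; actives lower the fluorescent signal which means gametocytes are killed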); conditions: P. falciparum 3D7 stage III-V gametocytes, alamarBlue, 72 h; max response: stronger effect = lower value
Procedure, shortened: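 Stage III-V P. falciparum 3D7 gametocytes, 20,000 per well, were exposed to compounds for 72 h at 37C, 5% CO2. AlamarBlue was then added for 24 h and viability was read as fluorescence at Ex 525/Em 598 nm.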

[2] = qHTS profiling of the MIPE4 collection as inhibitors of Plasmodium falciparum (3D7) proliferation (AID 743344);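 further: scaled between DMSO vehicle wells and 0.29 µM artemisinin as full inhibition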; conditions: P. falciparum 3D7 in erythrocytes, SYBR Green DNA fluorescence, 72 h; at 28.5 µM (top of the series) unless noted
Procedure, shortened: (§1)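 Erythrocytes infected with P. falciparum (0.3% parasitemia, 2.5% hematocrit) incubated with compounds 72 h at 37 C, 5% CO2. Lysis with saponin/Triton buffer containing SYBR Green I, overnight at room temperature in the dark; DNA fluorescence (485/535 nm) normalised to 0.29 uM artemisinin and DMSO.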

[3] = qHTS profiling of the MIPE4 collection as inhibitors of Plasmodium falciparum (DD2) proliferation (AID 743345); conditions: P. falciparum Dd2 in erythrocytes, SYBR Green DNA, 72 h; at 28.5 µM (top of the series) unless noted
Procedure, shortened: as §1

[4] = qHTS profiling of the MIPE4 collection as inhibitors of Plasmodium falciparum (DD2) proliferation (Rep 2) (AID 743346); conditions: P. falciparum Dd2 in erythrocytes, SYBR Green DNA, 72 h; at 28.5 µM (top of the series) unless noted
Procedure, shortened: as §1

[5] = qHTS profiling of the MIPE4 collection as inhibitors of Plasmodium falciparum (HB3) proliferation (AID 743347);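 further: plate controls were DMSO vehicle wells for no effect and artemisinin wells for full effect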; conditions: P. falciparum HB3 in erythrocytes, SYBR Green DNA, 72 h; at 28.5 µM (top of the series) unless noted
Procedure, shortened: as §1

[6] = High-throughput drug toxicity screening in the BPDCN cell line Gen2.2 (AID 1224824); conditions: Gen2.2 BPDCN cells; at 45.8 µM (top of the series) unless noted;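 further: cells exposed to compounds for 48 h before reading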
Procedure, shortened: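 Gen2.2 cells (500/well) in phenol red-free RPMI with 10% FBS were exposed to compounds for 48 h at 37 °C, 5% CO2. Viability was read by CellTiter-Glo luminescence and normalized to DMSO (100%) and 9.2 uM bortezomib (0%).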

[7] = qHTS profiling for inhibitors of Plasmodium falciparum (3D7) proliferation (AID 743322);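 further: infected erythrocytes exposed to compound for 72 h before lysis; 100% = DMSO vehicle wells and 0% = 0.29 µM artemisinin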; conditions: P. falciparum 3D7 proliferation; at 28.7 µM (top of the series) unless noted
Procedure, shortened: as §1

[8] = qHTS profiling for inhibitors of Plasmodium falciparum (HB3) proliferation (AID 743324; active means well fitted curve in the direction sought with a large enough effect; an effect the other way counts as inactive or inconclusive;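 further: 100% = DMSO vehicle wells and 0% = artemisinin-treated control wells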); conditions: Plasmodium falciparum HB3 blood-stage proliferation; at 28.7 µM (top of the series) unless noted
Procedure, shortened: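 P. falciparum HB3 grown in erythrocytes (0.3% parasitemia, 2.5% hematocrit final) with compound for 72 h at 37 C, 5% CO2. Parasite DNA detected by SYBR Green after saponin/triton lysis overnight; normalized to 0.29 uM artemisinin and DMSO.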

CCOC(=O)c1c(C)n(C)c2ccc(O)cc12
max response [1]: 2.91% (inactive) | parasite growth, % of DMSO control [2]: 93.9% | parasite growth remaining, % of DMSO control (lower = more inhibition) [3]: 93.3% | parasite growth, % of control (lower = inhibition) [4]: 87.1% | growth, % of control [5]: 66.7% | cell viability, % of control (lower = more cytotoxic) [6]: 232%

Cc1cc(=O)c2c(O)c3c(O)cc(=O)c4c3c3c(cc(O)c1c23)C(C)(C)C=4O
max response [1]: -6.69% (inactive) | parasite growth, % of DMSO control [2]: 6.69% | parasite growth remaining, % of DMSO control (lower = more inhibition) [3]: 23.7% | parasite growth, % of control (lower = inhibition) [4]: 13.7% | growth, % of control [5]: 5.99% | cell viability, % of control (lower = more cytotoxic) [6]: 130%

COCCCOc1ccnc(CS(=O)c2nc3ccccc3[nH]2)c1C (stereo not drawn)
max response [1]: 2.05% (inactive) | cell viability, % of control (lower = more cytotoxic) [6]: 139%

CC(C)[N+]1(C)[C@@H]2CC[C@H]1CC(OC(=O)C(CO)c1ccccc1)C2 (stereo partly drawn)
max response [1]: 6.21% (inactive) and -2.53% (inactive) | parasite growth, % of DMSO control [2]: 82.2% | parasite growth remaining, % of DMSO control (lower = more inhibition) [3]: 89.9% | growth, % of control [5]: 75% | cell viability, % of control (lower = more cytotoxic) [6]: 31.9%

O=C(O)c1cc(=O)c2c(OCC(O)COc3cccc4oc(C(=O)O)cc(=O)c34)cccc2o1
max response [1]: 10.5% (inactive) | parasite growth, % of DMSO control [2]: 85.2% | parasite growth remaining, % of DMSO control (lower = more inhibition) [3]: 96.7% | growth, % of control [5]: 81% | cell viability, % of control (lower = more cytotoxic) [6]: 106%

NC(=O)Cc1cccc(C(=O)c2ccccc2)c1N
max response [1]: 5.12% (inactive) | parasite growth remaining, % of DMSO control (lower = more inhibition) [3]: 98.5% | growth, % of control [5]: 95.3% | cell viability, % of control (lower = more cytotoxic) [6]: 108%

CC1Cc2ccccc2N1NC(=O)c1ccc(Cl)c(S(N)(=O)=O)c1 (stereo not drawn)
max response [1]: 1.41% (inactive) and -0.446% (inactive) | growth, % of control [5]: 48.2% | cell viability, % of control (lower = more cytotoxic) [6]: 106%

Cc1cc(C2CCCCC2)n(O)c(=O)c1
remaining parasite growth % (stronger effect = lower value) [7]: -0.4% | remaining proliferation (% of control), lower = more inhibition [8]: -0.0898% | parasite growth, % of DMSO control [2]: 6.27% | parasite growth remaining, % of DMSO control (lower = more inhibition) [3]: 7.36% | growth, % of control [5]: 9.38% | cell viability, % of control (lower = more cytotoxic) [6]: 17%

C[C@]12CCC(=O)C=C1CC[C@@H]1[C@H]2[C@@H](O)C[C@@]2(C)[C@H]1CC[C@]2(O)C(=O)CO
parasite growth, % of DMSO control [2]: 76.9% | parasite growth remaining, % of DMSO control (lower = more inhibition) [3]: 93.1% | parasite growth, % of control (lower = inhibition) [4]: 74.9% | growth, % of control [5]: 63% | cell viability, % of control (lower = more cytotoxic) [6]: 208%

Cc1cc2cc3c(C)cc(=O)oc3c(C)c2o1
max response [1]: 13.8% (inactive) | parasite growth, % of DMSO control [2]: 93% | parasite growth remaining, % of DMSO control (lower = more inhibition) [3]: 95.8% | growth, % of control [5]: 76.7% | cell viability, % of control (lower = more cytotoxic) [6]: 16.3%

Clc1ccc(C(Cn2ccnc2)OCc2ccc(Sc3ccccc3)cc2)c(Cl)c1 (stereo not drawn)
parasite growth, % of DMSO control [2]: 5.64% | parasite growth remaining, % of DMSO control (lower = more inhibition) [3]: 6.46% | parasite growth, % of control (lower = inhibition) [4]: 18.3% | growth, % of control [5]: 9.13% | cell viability, % of control (lower = more cytotoxic) [6]: 183%

CCC1=C(C)CN(C(=O)NCCc2ccc(S(=O)(=O)NC(=O)NC3CCC(C)CC3)cc2)C1=O (stereo not drawn)
max response [1]: 36.8% (inactive) | parasite growth, % of DMSO control [2]: 98.4% | parasite growth remaining, % of DMSO control (lower = more inhibition) [3]: 91.8% | growth, % of control [5]: 99.4% | cell viability, % of control (lower = more cytotoxic) [6]: 114%

CN(C)CCc1c[nH]c2ccc(Cn3cncn3)cc12
max response [1]: -0.403% (inactive) | parasite growth, % of DMSO control [2]: 89.2% | parasite growth remaining, % of DMSO control (lower = more inhibition) [3]: 102% | parasite growth, % of control (lower = inhibition) [4]: 62.6% | growth, % of control [5]: 99.9% | cell viability, % of control (lower = more cytotoxic) [6]: 102%

COC(=O)C1=C(C)NC(C)=C(C(=O)OC(C)C)C1c1cccc2nonc12 (stereo not drawn)
max response [1]: 3.5% (inactive) | parasite growth, % of DMSO control [2]: 51.5% | parasite growth remaining, % of DMSO control (lower = more inhibition) [3]: 96.4% | growth, % of control [5]: 99.6% | cell viability, % of control (lower = more cytotoxic) [6]: 131%

CCN(CC)CCOc1ccc(Cc2ccccc2)cc1
parasite growth, % of DMSO control [2]: 58.8% | parasite growth remaining, % of DMSO control (lower = more inhibition) [3]: 74.1% | parasite growth, % of control (lower = inhibition) [4]: 36.4% | growth, % of control [5]: 84.7% | cell viability, % of control (lower = more cytotoxic) [6]: 158%

Oc1ccc(OCc2ccccc2)cc1
max response [1]: 3.93% (inactive) | parasite growth, % of DMSO control [2]: 89.5% | parasite growth remaining, % of DMSO control (lower = more inhibition) [3]: 123% | growth, % of control [5]: 89.5% | cell viability, % of control (lower = more cytotoxic) [6]: 226%

CN1CCC(=C2c3ccccc3CCc3sccc32)CC1
parasite growth, % of DMSO control [2]: 8.53% | parasite growth remaining, % of DMSO control (lower = more inhibition) [3]: 50.7% | parasite growth, % of control (lower = inhibition) [4]: 14.9% | growth, % of control [5]: 8.17% | cell viability, % of control (lower = more cytotoxic) [6]: 93.1%
